Experimental data reported in PubChem BioAssay (NCATS).
Inconclusive results are not listed. A call without a number means that no potency is given here. Calls of active or inactive are those of the source. The call rests on the fitted dose curve; in most records, active means well fitted curve in the direction sought with a large enough effect; inconclusive means small, poorly fitted or top-dose-only effect, or another doubt; inactive means no such curve, though single readings can be large; an effect the other way counts as inactive or inconclusive.

Columns and labels:
[1] = qHTS to identify inhibitors of the type 1 interferon - major histocompatibility complex class I in skeletal muscle: primary screen against the NCATS LOPAC collection (AID 1347405);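 further: lytic HiBiT luminescence reporting HLA-B protein level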
In short: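 CRISPR-engineered immortalized human myoblasts (C25cl48) with HiBiT fused to endogenous HLA-B*08:01, stimulated with 4 ng/ml IFN-beta. LOPAC compounds tested as a 7-point 1:4.3 titration (top 46 uM final), 24 h at 37 C; lytic HiBiT luminescence read.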

[2] = qHTS for inhibitors of adenylyl cyclases using a fission yeast platform: a pilot screen against the NCATS LOPAC library (AID 1347410)
In short: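 Growth medium went into the plates first, then compounds were pinned (final up to 57 µM), then CHP2027 yeast were added. Plates were incubated overnight (18 h) at 30C in the dark, and GFP was measured by laser scanning cytometry.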

[3] = Validation qHTS assay for inhibitors of Activation Induced Cytidine Deaminase (AID): UDG Counterscreen signal (AID 1347427)
In short: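 Counterscreen read of UDG activity (2 U/mL, 4/3x) in the FRET deamination format with AID (1 uM, 4/3x), DJC20/DJC23 substrates (250 nM, 4x), 4 h at room temperature. NaOH stop, fluorescence at 560 ex/665 em.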

[4] = qHTS to identify inhibitors of the type 1 interferon - major histocompatibility complex class I in skeletal muscle: primary screen against the NCATS Mechanism Interrogation Plate v5.0 (MIPE) Libary (AID 1347411); further: nearly all actives have a fitted effect of over 65% in size
In short: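 Immortalized human myoblasts (C25cl48) with HiBit knocked into endogenous HLA-B*08:01 were stimulated with 4 ng/ml IFN-beta and given compounds in 11-point 1:3 titration from 46 uM. After 24 h at 37 C, lytic HiBiT luminescence was read.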

Row | Structure (SMILES) | Potency [1] | outcome [2] | Potency [3] | outcome [4]
1 | NC(=O)c1ccccc1 | inactive | inactive | inactive | 
2 | c1ccc(C2CN3CCSC3=N2)cc1 (stereo unspecified) | inactive | inactive | inactive | 
3 | O=C(O)c1ccccc1Nc1cccc(OCc2ccc3ccccc3n2)c1 | inactive | inactive | inactive | 
4 | Nc1ccc(CCNc2ncnc3c2ncn3C2OC(CO)C(O)C2O)cc1 (stereo unspecified) | inactive | inactive | inactive | 
5 | CC(C)NCC(O)COc1ccc(CC(N)=O)cc1 (stereo unspecified) | inactive | inactive | inactive | 
6 | NCC(O)(CS(=O)(=O)O)c1ccc(Cl)cc1 (stereo unspecified) | inactive | inactive | inactive | 
7 | N=S(=O)(O)Cc1noc2ccccc12 | inactive | inactive | inactive | 
8 | COc1ccccc1N1CCN(CCN(C(=O)c2ccc(F)cc2)c2ccccn2)CC1 | inactive | inactive | inactive | 
9 | O=C(O)c1cccnc1C(=O)O | inactive | inactive | inactive | 
10 | CCCC(=O)NCCc1c2n(c3ccc(OC)cc13)CCCc1ccccc1-2 | inactive | inactive | inactive | 
11 | NC(C(=O)N[C@@H]1C(=O)N2C(C(=O)O)=C(Cl)CS[C@H]12)c1ccccc1 (stereo partly specified) | inactive | inactive | inactive | 
12 | O=C(O)C1CN(CCCP(=O)(O)O)CCN1 (stereo unspecified) | inactive | inactive | inactive | 
13 | Cc1cc(Cn2cnc3c2C[C@@H](C(=O)O)N(C(=O)C(c2ccccc2)c2ccccc2)C3)ccc1N | inactive | inactive | inactive | 
14 | COc1ccc2c(c1)CCC1C2CC[C@@]2(C)C1CC[C@@H]2NCCCCCCN1C(=O)C=CC1=O (stereo partly specified) | inactive | inactive | inactive | 
15 | O=[N+]([O-])c1cccc2c(Br)[nH]nc12 | inactive | inactive | inactive | 
16 | CCCCCCC(=O)OC1CC(C)(C)NC(C)(C)C1 | inactive | inactive | inactive | 

Row | Structure (SMILES) | Potency [1] | outcome [2] | Potency [3] | outcome [4]
17 | CN1CCCC1CCOC(C)(c1ccccc1)c1ccc(Cl)cc1 (stereo unspecified) | inactive | inactive | inactive | 
18 | NOCC(=O)O | inactive | inactive | inactive | 
19 | NC1CCN(O)C1=O (stereo unspecified) | inactive | inactive | inactive | 
20 | O=C(O)c1cc2cc(F)ccc2[nH]1 | inactive | inactive | inactive | 
21 | CN1CCN(c2nc3cc(C(F)(F)F)ccc3n3cccc23)CC1 | inactive | inactive | inactive | 
22 | CCN1C(=O)C=CC1=O | inactive | inactive | inactive | 
23 | O=c1ccc2c(OCCCCc3ccccc3)c3ccoc3cc2o1 | inactive | inactive | inactive | 
24 | CCN(c1nc(N)c(C(=O)N=C(N)N)nc1Cl)C(C)C | inactive | inactive | inactive | 
25 | CCCN(CCc1ccccc1)C1CCc2c(O)cccc2C1 (stereo unspecified) | inactive | inactive | inactive | 
26 | Oc1ccc(/C=C/c2ccc(/C=C/c3ccc(O)cc3)c(Br)c2)cc1 | inactive | inactive | inactive | 
27 | c1ccc(CN2CCC3(CCCc4ccccc43)CC2)cc1 | inactive | inactive | inactive | 
28 | Cc1cc2c(cc1Cl)N(C(=O)Nc1ccnc3ccccc13)CC2 | inactive | inactive | inactive | 
29 | CC1CCN(CC[C@H]2CCCN2S(=O)(=O)c2cccc(O)c2)CC1 | inactive | inactive | inactive | 
30 | COc1ccc(-c2ccc(N)[n+](CCCC(=O)O)n2)cc1 | inactive | inactive | inactive | 
31 | COc1cc(/C=C(\C#N)C(=O)Nc2nnc(C(F)(F)F)s2)ccc1OCc1ccc(C(F)(F)F)cc1C(F)(F)F |  |  |  | inactive
